ULK1 inh: blocks human autophagy kinase ULK1; O75385; AlphaScreen Atg13 phosphorylation by ULK1, luminescence; inhibition, % at 5.96 µM; 30,000 tested, 1.9% active; in the data active = inhibition above about 43%;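 note: 0% = median of compound wells and 100% = no enzyme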
ASK1 primary: human ASK1 kinase inhibition, primary screen; Q99683; 22,000 tested, 0.99% active; inhibition, % at 7.44 µM; AlphaScreen MKK6 phosphorylation by ASK1, luminescence; in the data active = inhibition above about 35%;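 note: 0% = median of compound wells and 100% = no enzyme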
Starred values were filed as active, the others as inactive; · = not tested or not shown. Shown are actives, neighbours in structure and some others; about 2.5% of the full set was active somewhere.

SMILES	ULK1 inh	ASK1 primary
Cc1cnc(Nc2cccc(N3CCOCC3)c2)cc1Nc1ccccc1C(N)=O	82*	-4
c1cc(N2CCOCC2)ccc1Nc1nc(NC2CC2)c2ncn(C3CCCCC3)c2n1	7	32
Cc1cnc(Nc2cccc(N(C)C)c2)nc1Nc1ccc(N2CCOCC2)cc1	37	23
CNC(=O)c1ncccc1Nc1cc(Nc2ccc(C(=O)N(C)C)cc2OC)ncc1C(F)(F)F	24	16
CCN(CC)C(=O)C1CCCN(c2nccc(NCCN(C(C)C)C(C)C)n2)C1 (centres undefined)	-9	-6
COC(=O)c1ccc2c(c1)CC(C(=O)Nc1ccc(-c3cn[nH]c3)cc1OCCN(C)C)CO2 (centres undefined)	-8	-6
Cc1ncn(-c2ccc(Nc3nccc(-c4ccc(NS(C)(=O)=O)cc4)n3)cc2)n1	57*	6
CCc1ccc(NC(=O)[C@@H]2Cc3cc(F)ccc3CN2)cc1	3	7
c1cc(-n2cnc(N3CCOCC3)n2)ccc1Nc1cc2cc(-c3cn[nH]c3)ccc2cn1	87*	-6
Cc1cnc(Nc2ccc(N3CCOCC3)cc2)nc1Nc1ccccc1	30	15
O=C(NCCCN1CCCC1=O)c1ccc2nc(-c3ccc4[nH]ccc4c3)sc2c1	-2	10
CNC(=O)c1ccccc1Nc1cc(NC(=O)Cc2ccccc2)ncc1C(F)(F)F	58*	-9
Cc1c(C(=O)Nc2ccccc2I)cccc1[N+](=O)[O-]	2	·
CCNc1ncc(C)c(NCCOc2ccccc2)n1	2	0
O=C(NCCOc1ccccc1)c1cnc(Nc2ccc(C(F)(F)F)cc2)s1	-33	7
Cc1noc(C)c1-c1ncc(C(=O)NCc2ccccc2)s1	12	7
Cc1cncc2c(S(=O)(=O)N3CCCN(C(=O)CN)C[C@@H]3C)cccc12	7	4
COc1cc(N2CCOCC2)ccc1Nc1cc(Nc2ccccn2)c(C(F)(F)F)cn1	39	25
O=C(NC1CC1)c1cccc(Nc2cccnc2)c1	1	-12
CNC(=O)c1ccccc1Nc1nc(Nc2ccc(N3CCOCC3)c(Cl)c2)ncc1Cl	58*	-27
CCNc1nc(Nc2cc(OC)c(OC)c(OC)c2)c2ncn(C(C)C)c2n1	-21	8
CNS(=O)(=O)c1ccccc1Nc1cc(NC(=O)Cc2ccc(OC)cc2)ncc1C(F)(F)F	57*	30
Cc1nc2ccc(-c3ccnc(Nc4cccc(C(=O)N5CCCC5)c4)n3)cc2c(=O)n1C	-10	3
COC(CNc1nccc(Nc2ccncn2)n1)c1cccs1 (centres undefined)	4	-4
CC(C)n1cnc2c(Nc3ccc(N4CCOCC4)cc3)nc(-c3ccc(C(N)=O)cc3)nc21	63*	10
SMILES	ULK1 inh	ASK1 primary
Cc1cnc(NC2CCN(Cc3ccccc3)CC2)nc1NCc1ccccc1	2	-1
COc1cc2nc(NCCN3CCOCC3)nc(Nc3ccc(N4CCOCC4)cc3)c2cc1OC	5	4
O=C(NCCc1ccc(O)cc1)c1cccc(-c2cccs2)n1	-10	6
Cc1cc(Nc2ccc(N3CCOCC3)cc2)nc(N2CCN(c3ccccn3)CC2)n1	4	46*
O=C1CCCN1CCCNc1nc(Nc2ccc(C(F)(F)F)cc2)nc2nc[nH]c12	53*	8
Cc1ccccc1OCc1nc2ccc(-c3ccnc(N)n3)cc2[nH]1	43*	8
COc1cc(Nc2ncnc3c2nc(Nc2ccc(-n4ccnc4)cc2)n3C(C)C)cc(OC)c1OC	-25	17
O=C1CCCN1CCn1cnc2c(NCc3cccc(C(F)(F)F)c3)nc(Nc3ccc(C(F)(F)F)cc3)nc21	-18	-5
CCN(CC)CCCC(C)Nc1c2ccc(Cl)cc2nc2ccc(OC)cc12 (centres undefined)	4	·
CNC(=O)c1ccccc1Nc1cc(Nc2ccc(N3CCOCC3)cc2OC)ncc1Br	86*	0
CNC(=O)c1ccccc1Nc1cc(NCc2ccccc2)ncc1C(F)(F)F	55*	6
O=C1CCCN1CCCNc1ncnc2nc(Nc3ccc(N4CCOCC4)cc3)[nH]c12	7	-4
Nc1n[nH]c2c(Br)cc(NC(=O)C3COc4ccccc4O3)cc12 (centres undefined)	58*	-26
CC(=O)Nc1ccc(NC(=O)c2cccc(Nc3ccc4ncccc4c3)c2)cc1	25	-19
CS(=O)(=O)Nc1ccc(-c2ccnc(Nc3ccc(N4CCOC4=O)cc3)n2)cc1	70*	-3
Cn1c(=O)[nH]c(N2CCCCCC2)c(Cc2ccc(C#N)cc2)c1=O	5	·
COc1cc(Nc2cc(C)nc(Nc3ccc(-n4ccnc4)cc3)n2)cc(OC)c1OC	-12	8
CC(C)n1cc(-c2ccc3cnc(Nc4ccc(-n5cnc(N6CCOCC6)n5)cc4)nc3c2Cl)cn1	53*	3
FC(F)(F)c1cccc(CNc2ccnc(NCCN3CCOCC3)n2)c1	-12	-27
NC(=O)c1ccc(-c2cccc(C(=O)NCCO)n2)cc1	7	4
C=C1c2c(Cl)ccc(O)c2C(O)=C2C(=O)[C@]3(O)C(O)=C(C(N)=O)C(=O)[C@@H](N(C)C)[C@@H]3[C@@H](O)[C@H]12	72*	·
Nn1cnnc1N/N=C/c1cccc2ccccc12	60*	·
CC(C)n1c(Nc2cccc(N(C)C)c2)nc2c(Nc3ccc(N4CCOCC4)cc3)ncnc21	22	37*
Cc1nccn1CC1CCc2c(c3ccccc3n2C)C1=O (centres undefined)	2	·
Cc1cncc2cccc(S(=O)(=O)N3CCCN(C(=O)CN)C[C@@H]3C)c12	67*	3
SMILES	ULK1 inh	ASK1 primary
Cc1cc(NCc2cccc(C(F)(F)F)c2)nc(Nc2ncccn2)n1	-2	-17
Cc1cnc(Nc2ccc(-n3ccnc3)cc2)nc1NCCO	50*	-8
O=C1CCCN1CCCNc1nc(Nc2ccncc2)nc2nc[nH]c12	55*	-11
Cc1ncn(-c2ccc(Nc3ncc4cccc(-c5nc6ccccc6s5)c4n3)cc2)n1	-5	28
O=C1N(CC2CC2)CCN1c1ccc(C(F)(F)F)cn1	-4	·
CC(=O)Nc1ccc(Nc2nc(NCc3ccc4c(c3)OCO4)nc3c2ncn3C(C)C)cc1	8	15
COc1ccc(CC(=O)Nc2ncc3ccc(-c4cn[nH]c4)cc3c2C#N)cc1	5	-39
COc1ccc2c(c1)CC(C(=O)Nc1ccc(-c3cn[nH]c3)c(OC)c1)CO2 (centres undefined)	-23	-4
CS(=O)(=O)Nc1ccc(-c2ccnc(Nc3ccc(-n4ccnn4)cc3)n2)cc1	66*	-28
O=C(O)c1ccccc1Oc1ncc(Cl)cn1	-1	·
O=C1CCCN1CCCNc1nc(Nc2cnccn2)nc2c1ncn2Cc1ccc(C(F)(F)F)cc1	5	7
c1ccc(-n2cnc3c(Nc4ccc(N5CCOCC5)cc4)nc(Nc4ccc(-n5ccnc5)cc4)nc32)cc1	17	-5
CN(C)CCCOc1cc(-c2cn[nH]c2)c(F)cc1NC(=O)C(N)c1ccc(Cl)cc1 (centres undefined)	20	10
COc1cc(Nc2nc(NCc3ccc4c(c3)OCO4)nc3nc[nH]c23)cc(OC)c1OC	-14	21
CC1CC(C)CN(C(=S)Nc2ccccc2)C1 (centres undefined)	-4	·
COc1cc(N2CCOCC2)ccc1Nc1cc(Nc2cccnc2)c(C(F)(F)F)cn1	19	30
COc1cc2nc(Nc3ccccc3)nc(NCCOc3ccccc3)c2cc1OC	-18	-6
Cc1cc(-n2c(C)nc3ncccc3c2=O)ccc1NC(=O)c1ccccc1Br	-5	·
Nc1nc(NCCO)cc(N2CCCC2CO)n1 (centres undefined)	1	4
O=C(Nc1ccc(N2CCOCC2)cc1)c1cccc(Nc2ccc(N3CCOCC3)cc2)n1	48*	-1

Screening results (PubChem BioAssay)
